Assay outcomes from PubChem.
Sampled rows, rich in hits. Any-hit rate of the full collection: about 19%.
TDP1 cell CPT: DT40-hTDP1 cell growth loss with CPT | hit rate 12% among 420,000 | chicken DT40 Tdp1-/-;hTDP1 cells + 20 nM CPT, ATP luminescence, 48 h | Potency, µM (highest dose often 46.2 µM), for the others: at the highest dose activity change, negative = growth inhibition, hits mostly inhibitors; also: nearly all actives have a fitted effect of over 55% in size
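Chicken DT40 Tdp1-/- cells stably complemented with human TDP1 were seeded at 400 cells/well in medium containing 20 nM camptothecin, exposed to pin-transferred compounds, and grown at 37 °C for at least 48 hr. Viability was read as ATP luminescence.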
TDP1 cell noCPT: qHTS for Inhibitors of human tyrosyl-DNA phosphodiesterase 1 (TDP1): qHTS in cells in absence of CPT; DT40 Tdp1-/- hTDP1 cells, no CPT, ATP luminescence, 48 h; Potency, µM (highest dose often 46.2 µM), for inactives: at the top dose activity change, negative = growth inhibition, usual class: inhibitors; hit rate 15% among 420,000; also: nearly all actives have a fitted effect of over 55% in size
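Chicken DT40 Tdp1-/- cells stably complemented with human TDP1 were seeded at 400 cells/well with DMSO in place of 20 nM camptothecin. After compound pinning, cells grew at least 48 hr at 37 °C; viability read by CellTiter-Glo luminescence.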
RORg inh: inhibitors of mouse ROR gamma transcriptional activity; P51450; Drosophila S2 Gal4-RORgamma UAS-luciferase reporter, 20 h; Potency, µM (top dose mostly 53.6 µM), for inactives: at the top dose activity change, negative = inhibition, usual class: inhibitors; hit rate 5.4% among 310,000; also: nearly all actives have a fitted effect of over 60% in size
Target sequence (P51450 whole entry, looked up, the tested form may be a part): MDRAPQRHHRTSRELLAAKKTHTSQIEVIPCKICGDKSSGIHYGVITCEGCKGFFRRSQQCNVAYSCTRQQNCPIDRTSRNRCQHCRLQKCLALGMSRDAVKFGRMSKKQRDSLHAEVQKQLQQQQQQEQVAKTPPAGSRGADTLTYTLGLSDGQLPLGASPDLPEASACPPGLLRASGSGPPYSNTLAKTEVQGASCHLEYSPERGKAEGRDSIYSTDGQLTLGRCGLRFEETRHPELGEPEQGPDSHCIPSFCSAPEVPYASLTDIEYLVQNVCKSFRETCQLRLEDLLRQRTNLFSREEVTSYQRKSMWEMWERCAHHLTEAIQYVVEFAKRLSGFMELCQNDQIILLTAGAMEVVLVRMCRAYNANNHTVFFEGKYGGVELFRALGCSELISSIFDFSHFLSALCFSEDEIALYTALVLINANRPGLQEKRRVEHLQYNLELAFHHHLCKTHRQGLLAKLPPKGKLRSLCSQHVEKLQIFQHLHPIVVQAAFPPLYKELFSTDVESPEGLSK
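ROR gamma transcriptional activity was tracked as Gal4-UAS luciferase output in stably transfected Drosophila Schneider cells, with compound added 1 hr before 700 uM copper sulfate induction and a 20 hr ambient-temperature incubation.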
TDP1 inh: inhibitors of human tyrosyl-DNA phosphodiesterase TDP1; Q9NUW8; recombinant TDP1, AlphaScreen DNA substrate cleavage; Potency, µM (titrated, usually from 130 µM), for inactives: at the top dose activity change, negative = inhibition, most hits filed as inhibitors; hit rate 0.28% among 350,000; AID 485290; also: nearly all actives have a fitted effect of over 40% in size
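AlphaScreen read-out: signal falls as enzyme removes the 3' tyrosine-FITC from a 5'-biotinylated DNA oligo (15 nM, 5 min, RT). Enzyme was E. coli-made recombinant Tdp1 at 1 nM, exposed to compound for 15 min beforehand; beads 10 ug/ml, 10 min.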
Gal4-VP16 FLuc: counter-screen for ROR gamma inhibitors: Gal4-VP16 reporter. Drosophila S2 Gal4-VP16 UAS-luciferase, luminescence, 20 h. Potency, µM (doses to about 53.6 µM), for inactives: at the top dose activity, negative = inhibition, usual class: inhibitors. hit rate 3.5% among 310,000;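 also: Gal4-VP16 expression switched on by copper sulfate through the metallothionein promoter; nearly all actives have a fitted effect of over 50% in size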
The depositor's hits bear a star; ? = inconclusive; / = no result given; ! = not active in a repeat; [ ] = remark or other dose. Calls follow the shape of the dose curve; as a rule, active = well fitted curve in the direction sought with a large enough effect; inconclusive = small, poorly fitted or top-dose-only effect, or another doubt; inactive = no such curve, though single readings can be large; an effect the other way counts as inactive or inconclusive. % is scaled to controls: 0 for no effect and ±100 for the full control effect; potency is read from the fitted curve at half-maximal effect.

SMILES	TDP1 cell CPT	TDP1 cell noCPT	RORg inh	TDP1 inh	Gal4-VP16 FLuc
CCOC(=O)c1ccc(NC(=O)COc2ccc(CNCCO)cc2OCC)cc1	7%	-8%	-5%	3%	-8%
COc1ccccc1N1CN(CCc2ccccc2)CNC1=S	-5%	-20%	4%	6%	?
N#CC1=C(Nc2ccccc2)SC=C(c2ccccc2)N=C1N1CCOCC1	5.8µM*	29µM*	8%	4%	29%
O=C(NC(=S)Nc1ccc(N2CCOCC2)cc1)c1ccc2c(c1)OCCO2	?	23µM*	8.9µM*	8%	?
COc1ccc(Cn2c3nc4ccccc4nc3c3c(=O)n(Cc4ccco4)c(C)nc32)cc1	/	/	-100%	32µM*	-29%
CN(C)Cc1c(C(=O)N/N=C/c2ccoc2)nnn1-c1nonc1N	-5%	-1%	17%	5%	1%
COC(=O)c1ccccc1NC(=O)C1=C(C)C(=O)OC12CCCCCC2	18µM*	16µM*	/	2%	/
Cc1cc(CSc2ccccc2)ccc1NC(=O)COc1ccccc1C	1%	-4%	-26%	-3%	-20%
O=C(CCNC(=O)c1ccc(Cl)cc1)Nc1cccc(S(=O)(=O)N2CCCCCC2)c1	?	-22%	/	-6%[0.505 µM]	/
COc1ccc(-n2c(=O)c3c4c(sc3n(CC(N)=O)c2=O)CCCCC4)cc1	-11%	-8%	-7%	3%	-1%
COc1cc2c(-c3ccccc3C)nc3c(c(C)nn3-c3ccccc3)c2cc1OC	23µM*	?	/	-7%[12.3 µM]	/
COc1ccc(CN(C)Cc2nc(Cc3cccc(F)c3)no2)c2cccnc12	12µM*	2.9µM*	?	3%	7.1µM*
CCc1ccccc1NC(=O)NCc1ccc2c(c1)CCN2C(=O)c1ccccc1	?	23µM*	/	0%	/
CC(=O)N(c1ccccc1)C(C)c1nc(C#N)c(C#N)nc1C (configuration not stated)	?	?	4%	4%	-27%
CCCCN1CC[C@H]2C=CC[C@@H](C(=O)Nc3ccc(OC)cc3)[C@H]2C1=O	1%	?	/	/	/
COc1ccc(C(=O)/C=C/C(=O)N(Cc2ccccc2OC)C(C(=O)NC2CCCCC2)c2ccncc2)c(O)c1 (configuration not stated)	?	21µM*	4%[10 µM]	2%	0%
CCCCN(C)C(=O)c1cn(-c2cccc(OC)c2)c(=O)c2ccccc12	-2%	6%	24%	/	0%
CC(=O)Nc1ccc(S(=O)(=O)NCCSc2ccccn2)cc1	?	-9%	20%	2%	4%
O=C(NCCc1nc2ccccc2[nH]1)/C(=C/c1ccco1)NC(=O)c1ccc(Br)cc1	23µM*	?	12%	6%	11%
CCOc1cc(/C=N/NC(=O)c2ccc(O)cc2)ccc1Oc1nc(Cl)ncc1F	21µM*	?	?	-5%	-5%
Cc1sc2ccccc2[n+]1CCCC[n+]1c(C)sc2ccccc21	4.5µM*	2.5µM*	/	/	/
CC(C)(C)c1ccc(-n2ncc3c2CCCC3NC(=O)c2ccco2)cc1 (configuration not stated)	21µM*	15µM*	/	/	/
c1ccc(-c2cn(CC3CCCCC3)nn2)cc1	?	13µM*!	29%	/	?
OC(CN1CCNCC1)Cn1c2ccc(Br)cc2c2cc(Br)ccc21 (configuration not stated)	/	/	?	9%	?
O=C(/C=C/c1ccccc1[N+](=O)[O-])Nc1cccc(S(=O)(=O)NC2=NCCCCC2)c1	?	21µM*	/	4%	/
SMILES	TDP1 cell CPT	TDP1 cell noCPT	RORg inh	TDP1 inh	Gal4-VP16 FLuc
Cc1nn(-c2ccccn2)c2c1C(=O)C(Br)CC2 (configuration not stated)	5.2µM*	3.7µM*	-28%	?	6%
O=C(N/N=C/c1ccc2c(c1)OCO2)c1ccc(COCC(F)(F)C(F)F)cc1	-13%	1%	0%	56µM*	-10%
CC(C)CC(C(=O)NCCc1ccccc1)N1Cc2ccccc2C1=O (configuration not stated)	?	21µM*	/	5%	/
Cc1ccc(-c2[nH]c3ccccc3c2SCCNC(=O)c2ccc(S(=O)(=O)N(C)C)cc2)cc1	5.8µM*	5.8µM*	/	6%	/
CC(=O)N/C(=C/c1ccccc1)c1sc2ccccc2[n+]1CCCCI	20µM*	11µM*	/	/	/
O=C(N/N=C/c1cccc(NC(=O)c2ccc(Cl)cc2)c1)c1cccc(O)c1	?	13µM*	-9%	/	-5%
CC[C@H]1[C@@H]2C=C[C@@H]3[C@H]4C/C=C\C(=O)NCCC[C@@H]5NC(=O)C(=C5O)C(=O)CC[C@@H]4C[C@@H]3[C@H]2C[C@H]1C	/	/	2.2µM*	17%	-2%
Cc1cc(C)n(/N=C/c2ccco2)c(=O)c1C#N	5%	13%	-20%	1%	2%
COc1ccc(CCN(C)C2CCCN(S(=O)(=O)c3ccc(C)cc3)C2)cc1OC (configuration not stated)	?	?	31%	/	-1%
COc1cccc(NC(=O)NCc2ccc3c(c2)CCN3C(=O)c2ccccc2)c1	?	?	/	8%	/
CC1Sc2ccc(S(=O)(=O)CCC(=O)N(C)Cc3ccccc3)cc2NC1=O (configuration not stated)	18µM*	?	?	/	-9%
CCOc1ccccc1OCCCC(=O)N1CCN(S(=O)(=O)c2ccc(C)cc2C)CC1	21µM*	-57%	/	0%	/
CC1(C)NC(=O)N(CC(=O)NNC(=O)c2ccccc2F)C1=O	1%	-4%	/	1%	/
COC(=O)[C@@]1(Cc2ccc(OC)cc2)[C@@H]2C(=CC(=O)[C@H]2CC(=O)C(=O)N2CCCC2)CN1C(=O)c1ccccc1	?	16µM*	?	7%	4µM*
COc1ccc(/C=N/Nc2nc(C(=O)O)cs2)cc1	-4%	1%	3.5µM*	/	5µM*
O=C(Nc1ccc(OC(F)F)cc1)c1ncc(Cl)c(Cl)c1Cl	18%	0%	5µM*	-13%	-15%
CCOc1ccccc1N1CC(C(=O)NCCC2=CCCCC2)CC1=O (configuration not stated)	?	-29%	/	/	/
Clc1cccc(CSc2nc(NCCc3ccccc3)c3ccccc3n2)c1	?	?	/	4%	/
CCOC(=O)c1cccc(NC(=O)CCc2nc(-c3ccccc3F)no2)c1	23µM*	?	-17%	-2%	-1%
O=C(CC1NC(=O)NC1=O)Nc1ccc(Cl)cc1 (configuration not stated)	-19%	21%	-40%	5%	-4%
Cc1ccc(NCc2nnc(SCc3ccc(C#N)cc3)n2Cc2ccco2)c(C)c1	?	23µM*	8%	9%	3%
Cc1ccccc1-c1cc(-c2ccccc2O)n[nH]1	21µM*	23µM*	5.6µM*	9%	?
COCCNc1nc(NCCN2CCNC2=O)c2sccc2n1	-21%	-5%	/	/	/
CCCc1cc(NCCOCCO)n2c(nc3ccccc32)c1C#N	?	12µM*	/	/	/
CCOC(=O)c1cc(OCC)c2c(ccc3ccccc32)n1	-26%	?	/	/	/
